Test results as given in ChEMBL document CHEMBL3988442, “University of Dundee, Small-Polar-MMV Screening Library” (2021).
Hit rate of the full screen: of about 85,000 compounds, about 440 (0.52%) showed an effect of 50% or more. The entries come from a sample that favours strong results as a whole.

Assay: In vitro enzyme assay to detect hydrolysis of chlorophenol red-beta-D-[…] directly proportional to the number of Toxoplasma stably expressing beta-galactosidase
Assay type: functional, organism-based, Toxoplasma gondii
Parameters: scale not given: in the data most compounds retested in dose-response had high values

SMILES | Percent Effect (10 µM) | Percent Effect (50 µM)
Cn1cc(N2CC3(CCN(Cc4nccs4)CC3)OCC2=O)cn1.O=C(O)C(F)(F)F | 66.73% | –
COCC(=O)NCCc1cc(Cl)c2c(c1)OCCO2 | – | -0.1362%
O=C(NCCOCCO)c1cn2ccsc2n1 | – | 19.68%
Nc1cccnc1NCc1cccnc1 | – | 56.86%
CCc1nc2ccccc2c(=O)n1CC1(O)CCN(C(=O)COC)CC1.Cl | 54.94% | –
OCCNc1nccc(-c2c[nH]nc2-c2cccnc2)n1 | -8.104% | –
O=C1CCCN1CCCNCc1cccs1 | – | 4.585%
COc1ccc(S(=O)(=O)N2CCN(C)CC2)c(C)c1C | – | 5.644%
CC(C)c1cc(NC(=O)c2cccnc2)[nH]n1 | 41.77% | –
CCc1nc(NCC(=O)N2CCOCC2)c2c(n1)c(C)nn2CC | -2.271% | –
Cc1ccc(O)c(CN(CCCn2ccnc2)Cc2ccc(C)s2)c1.O=C(O)CC(O)(CC(=O)O)C(=O)O | 4.169% | –
Cc1ccc(CN(C)C(=O)CSc2nncn2C)o1 | – | 6.979%
Cc1[nH]c2ccccc2c1-c1ccnc(N[C@H](CO)CC(C)C)n1 | 53.1% | –
C[C@H](N)c1ccc(F)cc1OC(F)F | – | 1.744%
COc1cc(Br)ccc1CCCNC(=O)C(C)O (stereo unspecified) | – | 0.2477%
O=C1CCCCN1Cn1cnc2c(Br)cccc2c1=O | – | -5.958%
Cc1nc(N2CCN(C(=O)c3ccco3)CC2)c2c(n1)c(C)nn2C | 56.5% | –
Cc1ccc(CNC(=O)C2(C)CCCCC(=O)N2)o1 (stereo unspecified) | – | 14.66%
O=C(NCCNc1ncccn1)C1CC(=O)N(Cc2ccco2)C1 (stereo unspecified) | 18.03% | –
OCCN(CCO)Cc1ccc(Br)c2cccnc12 | 9.5% | –
COc1cccc(CNCc2ccccn2)c1 | – | 10.94%
COC(=O)CNc1ccc2ccn(C)c(=O)c2c1 | – | -16.28%
CCNC(=O)CN1CCN(Cc2cccnc2N)CC1 | – | 3.908%
COCCNc1nnc(-c2cnc(C)cn2)s1 | -7.364% | –
COCC(O)CN(C)CCn1cc(Br)cn1 (stereo unspecified) | – | 16.66%

SMILES | Percent Effect (10 µM) | Percent Effect (50 µM)
O=C(Nc1cccc(F)c1)C1CCCN1 (stereo unspecified) | – | 7.876%
CCOc1ccc(C(=O)N2CCC(N)CC2)cc1 | – | 56.89%
COCCn1cnnc1CNc1cc(C)nc2c(C)c(C)nn12 | -11.49% | –
O=C(NCCn1cnc(C2CCCC2)cc1=O)NCc1cccs1 | 56.76% | –
CCN1C[C@H](NC(=O)c2snnc2C(C)C)[C@@H](OC)C1 | – | 82.91%
COc1ccc(CCC(=O)NCCNC(C)=O)cc1 | – | 21.36%
CC(=O)NCc1ccc(C(C)=O)s1 | – | 3.848%
CC(=O)Nc1ncc(S(=O)(=O)Nc2cccc(F)c2)s1 | 67.14% | –
CCn1nc(C)c2nc(C(C)C)nc(NCCc3ccc(O)cc3)c21 | 48.01% | –
CC(=O)Nc1cn[nH]c1 | – | -20.18%
COCCC(=O)N(C)C(C)Cc1ncccc1C (stereo unspecified) | – | -3.603%
CNC(=O)CN(C)C(=O)CCc1ccc(Br)cc1F | – | 0.9597%
CC(C)(C)CC1CCCN1S(N)(=O)=O (stereo unspecified) | – | -15.84%
CC(C)(C)OC(=O)CNC1CCOCC1 | – | -4.673%
COc1csc(-c2cc(N)[nH]n2)c1 | – | 7.911%
CC1COCCN1CCNS(C)(=O)=O (stereo unspecified) | – | -4.94%
N#CC1CCCN(C(=O)c2cnc3ccccc3c2)C1 (stereo unspecified) | – | -3.341%
CCS(=O)(=O)N1CCC2(CC1)CN(c1cccnc1)C(=O)CO2.O=C(O)C(F)(F)F | -35.87% | –
COC(=O)c1snc(-c2ccccc2)c1N | – | 3.849%
CCN(CC(C)C#N)C(=O)c1ccc(Br)o1 (stereo unspecified) | – | 96.74%
CC(C)CC(=O)Nc1cc(C(C)C)n[nH]1 | – | 12%
CN(CCC1CCCO1)Cc1ccc(N(C)C)nc1 (stereo unspecified) | – | 6.718%
Cc1cc(NCCO)nc(N2CCN(C)CC2)c1C#N | -10.98% | –
Cl.NC(CC1CCCC1)c1ccccc1 (stereo unspecified) | -47.66% | –
CCOCCCNc1nc2c(s1)c(C)nn2C | -0.8738% | –

SMILES | Percent Effect (10 µM) | Percent Effect (50 µM)
CCn1nc(C)c2nc(C(C)C)nc(NCC(C)C)c21 | 49.36% | –
NCCNC(=O)c1ccc(-c2ccc(Cl)cc2)s1 | – | 89.1%
CC(=O)NCCCS(=O)(=O)c1ncccc1Cl | – | 60.86%
COCC(=O)N1C[C@@H](OCc2cccnc2)[C@H]2OCCC[C@@H]21.O=C(O)C(F)(F)F | 1.724% | –
Cc1cc(CN)sc1C | – | 12.43%
Cc1noc(C)c1CN1CCCC(CS(C)(=O)=O)C1 (stereo unspecified) | – | -9.047%
CC(C)Nc1cc(-c2c[nH]nc2C2CCN(C(=O)C3CC3)C2)ccn1 (stereo unspecified) | 77.26% | –
CCOCCC(=O)Nc1ccnn1-c1ccc(Cl)cc1 | -1.702% | –
CC(C1CCN(Cc2c[nH]cn2)CC1)N1CCCC1 (stereo unspecified) | – | 21.18%
CCSc1cc(C(=O)N2CC[S+]([O-])CC2)ccn1 | – | 18.59%
CCNc1ncc2c(n1)CN(c1ccc(C)c(C)c1)C2=O | 51.11% | –
CCN(CCN(C)C)C(=O)c1cn(CCN)nn1 | – | 2.797%
COC(=O)c1cnc2c(c(C)nn2C)c1OC | 68.54% | –
COc1c(CNC2(c3noc(C)n3)CCC2)c(C)nn1C.Cl | 55.08% | –
CC(CCc1ccc(O)cc1)NCCN1CCOCC1 (stereo unspecified) | – | -1.81%
NCC(=O)c1ccncc1 | – | -6.113%
CN(C)c1ccc(NC(=O)N2CCSCC2)cn1 | – | -21.27%
N#Cc1ccnc(SCc2ccncc2)c1 | – | 30.75%
CC(Cn1ccnc1)NC(=O)NCc1ccc2c(c1)OCCO2 (stereo unspecified) | -19.42% | –
CC(=O)c1ccc(OCC(O)CNC2CCCC2)cc1 (stereo unspecified) | – | 6.61%
CCN1CCCC1CNC(=O)CN(C)S(C)(=O)=O (stereo unspecified) | – | -8.865%
CCCNC(=O)N1CCN(CCC)CC1 | – | -47.68%
CC[C@H](N)C(=O)N(C)Cc1cccc(OC(F)(F)F)c1 | – | 4.147%
COc1c(CNCCCNS(C)(=O)=O)c(C)nn1C | – | -17.44%
Cc1c(S(=O)(=O)N2CCC(N)CC2)cnn1C | – | -0.6017%

SMILES | Percent Effect (10 µM) | Percent Effect (50 µM)
Cc1ccc(CN(CCCn2ccnc2)Cc2cccs2)s1.O=C(O)CC(O)(CC(=O)O)C(=O)O | 13.55% | –
CC(C)(C)OC(=O)N(CCNS(=O)(=O)N1CCOCC1)C1CC1 | -6.418% | –
COc1ccc(CNCCn2cccn2)cc1OC | – | -8.387%
COc1ncccc1CNc1snc(Cl)c1C#N | 29.55% | –
COCC(=O)N1CCN(CCC(C)C)CC1 | – | 7.319%
COC(=O)N1CCC(Nc2nnc(C(F)(F)F)s2)CC1 | – | 9.072%
COc1cc(CN)cc(Br)c1OC | – | 0.1756%
CN(C)c1cc(CNC(=O)c2nccnc2N)ccn1 | – | 58.76%
Cc1cc(F)cc(C(=O)N(C)C(C)CN)c1 (stereo unspecified) | – | -5.582%
Cc1ccc(-c2cc(CNc3ncnc4c3CCNCC4)no2)cc1 | 59.71% | –
CN(C)CCNC(=O)c1cc(-c2cnc(N3CCCC3)nc2)cn1C.O=C(O)C(F)(F)F | 16.58% | –
CC(=O)Nc1nc(-c2ccccc2)c[nH]1 | -10.01% | –
Cc1cc(CN)nc(N2CCCC2)n1 | – | -18.34%
COCC1CN(Cc2ccc(C)s2)Cc2nnn(C)c21.O=C(O)C(F)(F)F (stereo unspecified) | 3.713% | –
CC(C)(C)OC(=O)NCc1cc(C(N)=O)co1 | – | -10.17%
Cc1nc(N2CCN(c3ccccc3)CC2)c2c(n1)c(C)nn2C | 52.19% | –
Cc1ccc(F)cc1C(=O)N[C@@H]1CCNC[C@H]1O | – | 19.16%
CCNC(=O)C1CN(C(=O)C(O)c2ccc(Br)cc2)C1 (stereo unspecified) | – | -1.346%
CCc1ccccc1NC(=O)C1=NN(C)C(=O)CC1 | – | 53.5%
Cc1nc(N2C[C@@H](CN3CCCCC3)[C@@H](CO)C2)c2sccc2n1 | -8.225% | –
NC(=O)CN1CC(c2nc(C3CC3)no2)C1.O=C(O)C(=O)O | -8.991% | –
CC(C)c1cc(NC(=O)c2ccc(NC3CC3)nc2)[nH]n1 | 3.917% | –
Cc1nn(C)c(C)c1CC(=O)NCCc1ccccn1 | – | -1.397%
Cc1cc(C)c(C(=O)NC2CCCc3nc(N(C)C)ncc32)cc1C (stereo unspecified) | 19.3% | –
O=C(Cn1cc(Br)cn1)Nc1ccc2c(c1)OCCO2 | – | -0.8097%

SMILES | Percent Effect (10 µM) | Percent Effect (50 µM)
CC(=O)Nc1ccc(C(C)N)cc1 (stereo unspecified) | – | -11.91%
CSc1ccccc1NCC(=O)NC1CC1 | – | 51.75%
Cc1nn(C)c2c(N3CCCC3)nc(C3CC3)nc12 | 10.42% | –
CN(CCN1CCCC1=O)C(=O)c1ncccc1Br | – | -6.361%
Cn1cc(NC(=O)CC2C=CCC2)cc(Br)c1=O (stereo unspecified) | – | -2.451%
NC(=O)C1CCN(c2ncnc3ccsc23)CC1 | – | 0.8525%
CC(C)COCCC(=O)Nc1nccs1 | – | 97.25%
Cc1cc(C)n(CC2CCCN2CCCS(N)(=O)=O)n1 (stereo unspecified) | -7.895% | –
COc1cc2cc(C(=O)N[C@@H](C)C(=O)O)n(C)c2c(OC)c1OC | -3.586% | –
CCCn1cc(-c2ccnc(NC3CCc4ccccc4C3)n2)c(C)n1 (stereo unspecified) | 39.11% | –
CCCC(O)CNS(=O)(=O)c1cc(F)cc(F)c1 (stereo unspecified) | – | -5.662%
COC1CCN(C(=O)c2cccc(F)c2C)C1 (stereo unspecified) | – | 32.95%
CC(=O)Nc1ncc(S(=O)(=O)N2CCCC(C)C2)s1 (stereo unspecified) | -8.14% | –
O[C@@H]1CCC[C@H]1n1cccn1 | – | 27.87%
CCN(CCO)Cc1ccc(Br)c2cccnc12 | 72.7% | –
CNC(=O)CSCc1ccc2ccccc2n1 | – | 15.55%
Cc1cc2c(cc1S(=O)(=O)N1CCCC(N)C1)OCO2 (stereo unspecified) | – | 6.23%
O=C(CCN1C(=O)CCC1=O)OCCc1cccs1 | – | -8.658%
CN(CC1CCOC1)C(=O)c1cc(F)ccc1F (stereo unspecified) | – | 12.99%
CCN(CC(C)(C)O)C(=O)c1nccc2ccccc12 | – | -2.694%
Cl.NC1CCc2nc(-c3ccncc3)nc(Nc3cccc(F)c3)c2C1 (stereo unspecified) | 92.97% | –
